What all share (experiment): NCI-60 one-dose screen, 48 h (100 = growth as untreated, 0 = no growth, -100 = all killed)
Holding throughout (details): 10 µM unless noted

For test [1], the system named is T-47D breast.
Test [2] concerns BT-549 breast.
Test [3] has as its system MDA-MB-435 melanoma.
Test [4] concerns SW-620 colon.
Test [5] relates to MCF7 breast.
Test [6] deals with HCT-116 colon.
In test [7] the test system is HCC-2998 colon.
Test [8] concerns KM12 colon.

Compounds without any hit were thinned out: in the full panel of roughly 83,000, 20% have a hit.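 Plates (96-well) were seeded with cells, treated with compound at one concentration, and incubated for 48 hours before percent growth was determined.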 Unmarked numbers belong to inactive results. Active and inactive are the calls of the source. Rule for the calls: active = growth percent below 10; inactive = the rest.

For `COc1cccc(N2CCN(c3ncnc4cc[nH]c34)CC2)c1`, the growth was 20.4% in test [1]; 42.9% in test [2]; 42.6% in test [3]; 90.6% in test [4]; 46.7% in test [5]; 35.8% in test [6]. For the same molecule, the results for the growth in test [7] and in test [8] were 62.7% and 71.8%, respectively.
Turning to `Cc1ccc(C(=O)CC(=O)C(F)(F)C(F)(F)C(F)(F)F)s1`, the growth in test [1] was 108%; in test [2], 103%; in test [3], 99%; in test [4], 103%; in test [5] it was 105%; in test [6], 110%. Besides, the growth in test [7] was 105%; in test [8] it was 112%.
Consider `CC(=O)c1ccc(N2C(=O)c3ccc(Oc4ccccc4)cc3C2=O)cc1`, for which the growth in test [1] is 106%; in test [2] it was 98.8%; in test [3], 96.3%; in test [4] it was 98.8%; in test [5] it was 101%; in test [6], 104%. Further, the results for the growth in test [7] and in test [8] were 99.4% and 95.6%, respectively.
As for `COc1cc(-c2nn(C(=O)NCCN3CCN(C)CC3)cc2-c2ccncc2)ccc1Cl`, the growth in test [1] is 62.2%; in test [2], 88.1%; in test [3], 80.4%; in test [4] it was 111%; in test [5], 76.5%; in test [6], 76.9%. Moreover, the growth in test [7] is 93.7%; in test [8] it was 96.4%.
As for `CCN(CC)c1ccc(/C=N/NC(=O)c2ccc(S(C)(=O)=O)cc2)c(O)c1`, the growth in test [1] is 30%; in test [2] it was 30.7%; in test [3], 37.2%; in test [4], 33.1%; in test [5], 8.79% (active); in test [6] it was 18.4%. Moreover, the growth in test [7] was 39.6%; in test [8], 25.9%.
Consider `CCOC(=O)C1C(=O)C=C(c2ccccc2)CC1c1sc(N(C)Cc2ccccc2)nc1Cl` (stereo unspecified), for which the growth in test [1] is 60.4%; in test [2] it was 96.1%; in test [3], 96.2%; in test [4] it was 90.3%; in test [5], 79.9%; in test [6], 80.1%. Besides, the growth in test [7] was 109%; in test [8], 90.9%.
`C=C1C(=O)O[C@H]2[C@H]1CC/C(COC(=O)NCc1ccc(Cn3c(=O)sn(CCCl)c3=O)cc1)=C\CC[C@@]1(C)O[C@@H]21`: the growth in test [1] is 3.07% (active); in test [2], 59.4%; in test [3] it was 79.4%; in test [4] it was -20.3% (active); in test [5], 31.7%; in test [6] it was -61.7% (active). Besides, the results for the growth in test [7] and in test [8] were 120% and 95.2%, respectively.
Regarding `Nc1c(C(=O)C[C@@H](N)CO)ccc2c1C(=O)CCO2`, the growth was 33.6% in test [1]; 41.9% in test [2]; 68.3% in test [3]; 5.93% (active) in test [4]; 22.5% in test [5]; 37.9% in test [6]. In addition, the growth in test [7] is -5.53% (active); in test [8], 20.1%.
As to `CCCCCCCC/C=C/CCCCCCCC1=NC(C)(C)CN1c1ccccc1`, the growth in test [1] was 81.2%; in test [2] it was 105%; in test [3], 50.3%; in test [4] it was 82%; in test [5], 86.3%; in test [6], 62.8%. Also, the results for the growth in test [7] and in test [8] were 103% and 105%, respectively.
With `Fc1ccc(-c2nc(-c3ccc(-c4nc5ccc(F)cc5[nH]4)cc3)no2)cc1`, the growth in test [1] was 62.8%; in test [2] it was 60.1%; in test [3] it was 68.2%; in test [4] it was 64.7%; in test [5] it was 52.5%; in test [6], 73%. For the same molecule, the growth was 82.2% in test [7] and 60.5% in test [8].
In the case of `Cc1ccc(Nc2cccc3ccccc23)cc1`, the growth was 65.1% in test [1]; 103% in test [2]; 29.7% in test [3]; 77.7% in test [4]; 38.4% in test [5]; 80.7% in test [6]. Besides, the values for the growth in test [7] and in test [8] were 88.1% and 59.4%, respectively.
As to `COc1ccc(CNc2c3ccccc3nc3ccc(OC)cc23)cc1`, the growth in test [1] was 34.2%; in test [2], 43%; in test [3] it was 19%; in test [4], 15.8%; in test [5], -29.8% (active); in test [6], 12.7%. The growth in test [7] was -57.6% (active); in test [8], 27.6%.
Turning to `COc1cc2c(c(OC)c1O)C(=O)C(OC)C(c1ccc(O)c(O)c1)O2` (stereo unspecified), the growth was 50.3% in test [1]; -14.6% (active) in test [2]; -23.8% (active) in test [3]; 22.6% in test [4]; 11% in test [5]; 3.39% (active) in test [6]. In addition, the values for the growth in test [7] and in test [8] were 20.1% and 8.81% (active), respectively.
Regarding `CC(=O)O[C@@H]1CC2C(C)(C)CCCC2(C)C2=C1C(=O)C(C(C)C)=CC2=O` (stereo partly specified), the growth is -7.86% (active) in test [1]; -13% (active) in test [2]; -28.1% (active) in test [3]; -52.5% (active) in test [4]; 3.73% (active) in test [5]; -24.4% (active) in test [6]. Moreover, the figures for the growth in test [7] and in test [8] were -60% (active) and -48.7% (active), respectively.
For the molecule `CN1C2CCC1/C(=C\c1ccc(Cl)cc1)C(=O)/C2=C/c1ccc(Cl)cc1`, the growth is 59.7% in test [1]; 70.6% in test [2]; 63.9% in test [3]; 57.5% in test [4]; 22.7% in test [5]; 17.4% in test [6]. The results for the growth in test [7] and in test [8] were 112% and 54.3%, respectively.
As for `O=C(c1ccccc1)C1OC1C(=O)c1ccccc1` (stereo unspecified), the growth is -7.04% (active) in test [1]; 92.1% in test [2]; 1.06% (active) in test [3]; 27.7% in test [4]; 16.8% in test [5]; -5.13% (active) in test [6]. Further, the growth in test [7] was 69.8%; in test [8], 55.5%.
As to `COc1ccc(C(=O)N2N=C(c3ccc(F)cc3)CC2c2cn(-c3ccccc3)nc2-c2ccccc2)cc1` (stereo unspecified), the growth is 50.6% in test [1]; 77.3% in test [2]; 62.5% in test [3]; 47.3% in test [4]; 33.7% in test [5]; 7.49% (active) in test [6]. Also, the growth in test [7] is 85.7%; in test [8], 50.6%.
Take `O=[N+]([O-])c1ccc(N/N=C/c2ccccc2O)nc1`: the growth was 24% in test [1]; 47.8% in test [2]; 46.8% in test [3]; 52.6% in test [4]; 16.8% in test [5]; 22.3% in test [6]. Further, the values for the growth in test [7] and in test [8] were 14.7% and 27%, respectively.
Consider `CCN(CC)CCNC(=O)n1cc(-c2ccncc2)c(-c2ccc(Cl)c(OC)c2)n1`, for which the growth in test [1] is 69.2%; in test [2], 96.3%; in test [3], 97.2%; in test [4] it was 113%; in test [5] it was 85.9%; in test [6], 84%. In addition, the growth in test [7] was 99%; in test [8], 103%.
Consider `ClCCn1cnc2c(SCc3ccccc3Cl)ncnc21`, for which the growth in test [1] was 52.8%; in test [2], 44.1%; in test [3], 37.5%; in test [4], 28.9%; in test [5], 21.6%; in test [6], 32.8%. For the same molecule, the figures for the growth in test [7] and in test [8] were 51.1% and 34.8%, respectively.
With `COc1ccc(NC(=O)Cn2c(=O)sc3c(-c4ccc(Cl)cc4)cc(-c4ccc(Cl)cc4)nc32)cc1`, the growth is 79.9% in test [1]; 87.6% in test [2]; 102% in test [3]; 99.6% in test [4]; 89.2% in test [5]; 88.1% in test [6]. Moreover, the results for the growth in test [7] and in test [8] were 104% and 99.7%, respectively.
Turning to `CCOC(OCC)c1cnc2nc(NC(C)=O)[nH]c(=O)c2n1`, the growth in test [1] was 99.9%; in test [2] it was 112%; in test [3], 105%; in test [4], 103%; in test [5] it was 96.4%; in test [6], 102%. In addition, the growth in test [7] was 107%; in test [8], 108%.
As to `CN1C(=O)NC(Cc2c[nH]c3c(Cl)cccc23)C1=O` (stereo unspecified), the growth is 111% in test [1]; 118% in test [2]; 114% in test [3]; 112% in test [4]; 96.2% in test [5]; 108% in test [6]. For the same molecule, the growth is 97.5% in test [7] and 96.6% in test [8].
Consider `CCCCCCCCOC(=O)C(C)OC(=O)OCCOCCOC(=O)OC(C)C(=O)OCCCCCCCC` (stereo unspecified), for which the growth in test [1] is 99.9%; in test [2], 107%; in test [3] it was 103%; in test [4], 106%; in test [5] it was 104%; in test [6] it was 102%. In addition, the growth was 100% in test [7] and 104% in test [8].
Take `O=C(O)CSc1ccc(NCc2oc(CO)cc(=O)c2O)cc1`: the growth in test [1] is 108%; in test [2], 92.8%; in test [3] it was 116%; in test [4] it was 105%; in test [5] it was 93.8%; in test [6], 95.2%. The growth in test [7] was 99.9%; in test [8] it was 100%.
`O=C(CCl)Nc1ccc2c(c1)C(=O)c1ccccc1C2=O`: the growth was -71% (active) in test [1]; -45.3% (active) in test [2]; 13.1% in test [3]; -78.6% (active) in test [4]; -25% (active) in test [5]; -28.6% (active) in test [6]. Further, the growth in test [7] was 69%; in test [8], 54.9%.
For `O=C(/C=C/c1cn(-c2ccccc2)nc1-c1ccccc1)OCc1cn(-c2cccc([N+](=O)[O-])c2)nn1`, the growth was 78.2% in test [1]; 94.7% in test [2]; 94% in test [3]; 90.6% in test [4]; 86.8% in test [5]; 82.3% in test [6]. In addition, the growth in test [7] is 96.7%; in test [8] it was 98.6%.
On to `CC(=O)OC[C@H]1O[C@@H](n2c(=O)cc(N)[nH]c2=O)C(OC(C)=O)[C@@H]1OC(C)=O` (stereo partly specified), for which the growth is 96% in test [1]; 92.8% in test [2]; 101% in test [3]; 107% in test [4]; 94.9% in test [5]; 103% in test [6]. Further, the growth in test [7] was 106%; in test [8], 111%.
On to `O=C(N/N=C/c1ccccc1O)c1ccncc1`, for which the growth is 33.6% in test [1]; 57% in test [2]; 82.5% in test [3]; 66.1% in test [4]; 23.1% in test [5]; 48.7% in test [6]. The growth in test [7] is 64.5%; in test [8], 34.3%.
As to `COc1ccc(C(=O)OC2C(OC3C(O)COC(O[C@H]4C[C@H]5[C@@H]6CC=C7C[C@@H](O)CC[C@]7(C)[C@H]6CC[C@]5(C)[C@H]4[C@H](C)C(=O)CCC(C)C)C3OC(C)=O)OCC(O)C2O)cc1` (stereo partly specified), the growth is 2.99% (active) in test [1]; -8.64% (active) in test [2]; -47.4% (active) in test [3]; -57.3% (active) in test [4]; -30.8% (active) in test [5]; 1.33% (active) in test [6]. The values for the growth in test [7] and in test [8] were 52.9% and 24.1%, respectively.
As to `c1ccc(CCn2cccc2)nc1`, the growth is 94.7% in test [1]; 106% in test [2]; 114% in test [3]; 117% in test [4]; 101% in test [5]; 101% in test [6]. Also, the growth in test [7] is 96.7%; in test [8], 103%.
For `CCn1c(=O)c(C(=O)NCCCO)c(O)c2ccccc21`, the growth in test [1] was 106%; in test [2], 150%; in test [3], 106%; in test [4] it was 106%; in test [5], 95.2%; in test [6], 104%. Also, the growth in test [7] was 139%; in test [8], 120%.

Source of the values: PubChem BioAssay (NCI).
